# Article PMC7862700, “An all-to-all approach to the identification of sequence-specific readers for epigenetic DNA modifications on cytosine”
# Assays:
# Experiment in all cases: DAPPL (digital affinity profiling via proximity ligation, sequencing); 10 mM Tris-HCl pH 7.5, 50 mM NaCl, 1 mM DTT, 4% glycerol, room temperature, 30 min; GST-TFs on glutathione beads, 16-mer random dsDNA library, 0.1% formaldehyde crosslink after washing; high values mean tight binding
# FEV = biological target: T1, FEV (Homo sapiens, UniProt Q99581 1-238); conditions: protein: recombinant; tags: N-terminal GST; dsDNA, one strand shown
# T1 sequence: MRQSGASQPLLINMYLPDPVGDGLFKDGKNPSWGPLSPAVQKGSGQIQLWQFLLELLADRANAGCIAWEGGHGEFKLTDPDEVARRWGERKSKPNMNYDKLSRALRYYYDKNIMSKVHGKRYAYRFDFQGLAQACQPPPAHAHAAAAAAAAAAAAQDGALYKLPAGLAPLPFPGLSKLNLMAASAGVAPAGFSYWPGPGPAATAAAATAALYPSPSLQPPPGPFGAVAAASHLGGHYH
# In short: (§1)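 Sequencing on an Illumina NextSeq500 followed washing, crosslinking with 0.1% formaldehyde, proximity ligation (BsaI/T4 ligase, 1 h, 37 °C) and PCR amplification of pools that had been incubated for 30 min at room temperature with 200 nmole of a random double-stranded 16-mer DNA library in Tris/NaCl/DTT/glycerol buffer. Each pool held DNA-barcoded human transcription factors, expressed in yeast as GST fusions and captured on glutathione beads, plus a tag-only sample. Binding signal is a hexamer's read frequency for a factor divided by its frequency in the tag-only sample.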
# ETV5 = ETV5 (Homo sapiens, UniProt P41161 1-510); conditions: protein: recombinant; tags: N-terminal GST; dsDNA, one strand shown
# In short: as §1
# HSF1 = HSF1 (Homo sapiens, UniProt Q00613 1-529); conditions: protein: recombinant; tags: N-terminal GST; chain copies: 3; dsDNA, one strand shown
# In short: as §1
# SPIC = biological target: T2, SPIC (Homo sapiens, UniProt Q8N5J4 1-248); conditions: protein: recombinant; tags: N-terminal GST; dsDNA, one strand shown
# T2 sequence: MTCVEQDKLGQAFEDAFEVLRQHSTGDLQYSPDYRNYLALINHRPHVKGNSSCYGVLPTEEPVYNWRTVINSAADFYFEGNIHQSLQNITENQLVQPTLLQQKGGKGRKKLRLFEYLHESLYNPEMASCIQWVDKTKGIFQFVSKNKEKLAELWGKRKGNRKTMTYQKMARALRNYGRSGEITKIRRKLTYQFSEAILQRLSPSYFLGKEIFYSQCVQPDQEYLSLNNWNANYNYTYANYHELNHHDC
# In short: as §1
# ELF4 = ELF4 (Homo sapiens, UniProt Q99607 1-663); conditions: protein: recombinant; tags: N-terminal GST; dsDNA, one strand shown
# In short: as §1
# ELK4 = biological target: T3, ELK4 (Homo sapiens, UniProt P28324-2 1-405); conditions: protein: recombinant; tags: N-terminal GST; dsDNA, one strand shown
# T3 sequence: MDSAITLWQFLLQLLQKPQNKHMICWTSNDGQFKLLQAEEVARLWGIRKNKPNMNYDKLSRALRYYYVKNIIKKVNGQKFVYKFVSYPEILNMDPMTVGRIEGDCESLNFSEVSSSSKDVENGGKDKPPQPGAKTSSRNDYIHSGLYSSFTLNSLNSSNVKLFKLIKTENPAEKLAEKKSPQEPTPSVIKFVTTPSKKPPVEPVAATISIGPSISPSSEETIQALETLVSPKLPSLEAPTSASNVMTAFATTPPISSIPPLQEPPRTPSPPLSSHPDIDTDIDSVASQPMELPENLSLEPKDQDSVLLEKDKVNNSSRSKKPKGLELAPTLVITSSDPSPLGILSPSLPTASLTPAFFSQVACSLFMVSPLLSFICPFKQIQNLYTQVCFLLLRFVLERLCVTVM
# In short: as §1
# ETV2 = biological target: T4, ETV2 (Homo sapiens, UniProt O00321 1-342); conditions: protein: recombinant; tags: N-terminal GST; dsDNA, one strand shown
# T4 sequence: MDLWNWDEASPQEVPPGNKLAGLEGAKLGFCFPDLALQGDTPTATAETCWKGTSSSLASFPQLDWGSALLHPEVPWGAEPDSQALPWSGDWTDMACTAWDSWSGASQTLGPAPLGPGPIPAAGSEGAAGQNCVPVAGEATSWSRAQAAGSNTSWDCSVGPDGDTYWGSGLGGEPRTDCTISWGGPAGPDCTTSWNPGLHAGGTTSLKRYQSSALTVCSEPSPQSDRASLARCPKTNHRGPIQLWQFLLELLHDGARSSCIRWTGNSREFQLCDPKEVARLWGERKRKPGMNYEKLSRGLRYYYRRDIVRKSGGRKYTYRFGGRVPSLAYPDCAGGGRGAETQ
# In short: as §1
# ELF3 = biological target: T5, ELF3 (Homo sapiens, UniProt P78545 1-371); conditions: protein: recombinant; tags: N-terminal GST; dsDNA, one strand shown
# T5 sequence: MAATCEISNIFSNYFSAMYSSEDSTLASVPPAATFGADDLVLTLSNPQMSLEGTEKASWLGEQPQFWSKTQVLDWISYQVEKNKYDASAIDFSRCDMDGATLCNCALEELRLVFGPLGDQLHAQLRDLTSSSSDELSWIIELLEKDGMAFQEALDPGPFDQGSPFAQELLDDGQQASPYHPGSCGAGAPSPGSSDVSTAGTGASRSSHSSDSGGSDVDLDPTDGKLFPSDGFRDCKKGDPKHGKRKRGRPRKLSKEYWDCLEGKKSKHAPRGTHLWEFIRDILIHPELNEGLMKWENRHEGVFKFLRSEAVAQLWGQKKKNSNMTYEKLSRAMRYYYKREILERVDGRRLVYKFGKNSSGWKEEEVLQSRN
# In short: as §1
# CRX = CRX (Homo sapiens, UniProt O43186 1-299); conditions: protein: recombinant; tags: N-terminal GST; dsDNA, one strand shown
# In short: as §1
# ETV1 = ETV1 (Homo sapiens, UniProt P50549 1-477); conditions: protein: recombinant; tags: N-terminal GST; dsDNA, one strand shown
# In short: as §1
# ERF = biological target: T6, ERF (Homo sapiens, UniProt P50548 1-548); conditions: protein: recombinant; tags: N-terminal GST; dsDNA, one strand shown
# T6 sequence: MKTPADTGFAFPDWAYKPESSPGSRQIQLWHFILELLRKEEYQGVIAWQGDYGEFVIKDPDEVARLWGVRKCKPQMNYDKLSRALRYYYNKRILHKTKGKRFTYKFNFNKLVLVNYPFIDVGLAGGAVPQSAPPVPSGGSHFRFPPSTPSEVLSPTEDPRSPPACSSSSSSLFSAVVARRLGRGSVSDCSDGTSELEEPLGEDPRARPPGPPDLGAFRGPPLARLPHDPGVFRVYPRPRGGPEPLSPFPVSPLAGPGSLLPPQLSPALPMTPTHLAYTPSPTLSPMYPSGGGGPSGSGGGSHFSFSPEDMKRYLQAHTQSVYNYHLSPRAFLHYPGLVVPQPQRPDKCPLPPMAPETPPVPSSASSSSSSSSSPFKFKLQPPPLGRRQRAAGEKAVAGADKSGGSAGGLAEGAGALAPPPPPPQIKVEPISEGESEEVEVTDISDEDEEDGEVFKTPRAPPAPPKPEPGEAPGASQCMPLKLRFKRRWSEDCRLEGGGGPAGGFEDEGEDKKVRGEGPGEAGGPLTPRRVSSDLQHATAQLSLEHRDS
# In short: as §1
# ETV3L = biological target: T7, ETV3L (Homo sapiens, UniProt Q6ZN32 1-361); conditions: protein: recombinant; tags: N-terminal GST; dsDNA, one strand shown
# T7 sequence: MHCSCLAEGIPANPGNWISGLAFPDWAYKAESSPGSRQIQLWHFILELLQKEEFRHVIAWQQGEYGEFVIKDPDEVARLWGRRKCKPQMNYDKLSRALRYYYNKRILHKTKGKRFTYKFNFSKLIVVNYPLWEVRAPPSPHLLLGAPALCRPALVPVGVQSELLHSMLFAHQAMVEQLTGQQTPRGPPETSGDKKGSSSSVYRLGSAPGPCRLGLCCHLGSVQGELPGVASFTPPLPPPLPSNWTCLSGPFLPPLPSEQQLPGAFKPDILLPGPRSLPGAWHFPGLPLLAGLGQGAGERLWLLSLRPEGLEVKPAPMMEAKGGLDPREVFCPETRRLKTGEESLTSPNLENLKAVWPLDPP
# In short: as §1
# ETS2 = biological target: T8, ETS2 (Homo sapiens, UniProt P15036 1-469); conditions: protein: recombinant; tags: N-terminal GST; dsDNA, one strand shown
# T8 sequence: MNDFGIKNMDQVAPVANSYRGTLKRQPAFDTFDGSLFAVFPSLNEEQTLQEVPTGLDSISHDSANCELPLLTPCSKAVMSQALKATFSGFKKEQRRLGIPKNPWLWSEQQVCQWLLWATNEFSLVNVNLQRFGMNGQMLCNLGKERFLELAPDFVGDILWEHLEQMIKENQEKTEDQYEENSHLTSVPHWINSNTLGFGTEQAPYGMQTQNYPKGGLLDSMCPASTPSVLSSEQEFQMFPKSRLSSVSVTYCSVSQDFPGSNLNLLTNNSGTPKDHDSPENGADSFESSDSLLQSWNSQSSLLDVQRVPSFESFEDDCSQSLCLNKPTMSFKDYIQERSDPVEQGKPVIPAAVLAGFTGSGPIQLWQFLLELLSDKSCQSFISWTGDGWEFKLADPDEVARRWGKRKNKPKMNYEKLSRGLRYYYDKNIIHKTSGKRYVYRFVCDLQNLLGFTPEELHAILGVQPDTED
# In short: as §1
# SPDEF = biological target: T9, SPDEF (Homo sapiens, UniProt O95238 1-335); conditions: protein: recombinant; tags: N-terminal GST; dsDNA, one strand shown
# T9 sequence: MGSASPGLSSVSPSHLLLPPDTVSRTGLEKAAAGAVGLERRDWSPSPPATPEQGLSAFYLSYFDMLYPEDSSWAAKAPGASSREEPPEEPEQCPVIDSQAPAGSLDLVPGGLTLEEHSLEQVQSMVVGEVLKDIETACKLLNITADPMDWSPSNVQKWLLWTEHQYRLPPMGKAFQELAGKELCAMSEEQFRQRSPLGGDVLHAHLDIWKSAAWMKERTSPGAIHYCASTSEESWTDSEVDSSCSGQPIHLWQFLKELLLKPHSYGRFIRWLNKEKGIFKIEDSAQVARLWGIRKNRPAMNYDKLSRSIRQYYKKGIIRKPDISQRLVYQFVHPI
# In short: as §1
# ETV7 = biological target: T10, ETV7 (Homo sapiens, UniProt Q9Y603 1-341); conditions: protein: recombinant; tags: N-terminal GST; dsDNA, one strand shown
# T10 sequence: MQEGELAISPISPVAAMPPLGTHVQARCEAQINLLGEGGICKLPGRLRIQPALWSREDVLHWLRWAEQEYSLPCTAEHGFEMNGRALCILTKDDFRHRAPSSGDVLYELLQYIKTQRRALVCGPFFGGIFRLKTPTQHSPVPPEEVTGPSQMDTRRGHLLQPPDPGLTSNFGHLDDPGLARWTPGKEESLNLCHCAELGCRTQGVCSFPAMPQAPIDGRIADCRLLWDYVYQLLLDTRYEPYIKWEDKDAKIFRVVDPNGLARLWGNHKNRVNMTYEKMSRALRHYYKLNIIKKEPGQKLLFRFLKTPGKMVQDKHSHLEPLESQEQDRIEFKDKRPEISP
# In short: as §1
# ELF5 = biological target: T11, ELF5 (Homo sapiens, UniProt Q9UKW6-2 1-255); conditions: protein: recombinant; tags: N-terminal GST; dsDNA, one strand shown
# T11 sequence: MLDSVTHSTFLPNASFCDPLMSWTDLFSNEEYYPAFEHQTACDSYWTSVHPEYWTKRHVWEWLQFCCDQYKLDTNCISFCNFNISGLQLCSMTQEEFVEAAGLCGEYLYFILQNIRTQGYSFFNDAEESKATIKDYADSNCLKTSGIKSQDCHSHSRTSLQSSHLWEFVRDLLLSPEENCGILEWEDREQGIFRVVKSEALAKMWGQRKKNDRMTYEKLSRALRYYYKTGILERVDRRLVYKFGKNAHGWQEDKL
# In short: as §1
# ETV3 = biological target: T12, ETV3 (Homo sapiens, UniProt P41162-2 1-143); conditions: protein: recombinant; tags: N-terminal GST; dsDNA, one strand shown
# T12 sequence: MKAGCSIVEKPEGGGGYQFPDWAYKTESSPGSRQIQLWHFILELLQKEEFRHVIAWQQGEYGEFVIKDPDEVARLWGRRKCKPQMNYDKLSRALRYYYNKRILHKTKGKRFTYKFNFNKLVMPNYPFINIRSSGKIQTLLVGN
# In short: as §1
# ETV6 = ETV6 (Homo sapiens, UniProt P41212 1-452); conditions: protein: recombinant; tags: N-terminal GST; dsDNA, one strand shown
# In short: as §1
# Sequence of HSF1 (Q00613 whole entry): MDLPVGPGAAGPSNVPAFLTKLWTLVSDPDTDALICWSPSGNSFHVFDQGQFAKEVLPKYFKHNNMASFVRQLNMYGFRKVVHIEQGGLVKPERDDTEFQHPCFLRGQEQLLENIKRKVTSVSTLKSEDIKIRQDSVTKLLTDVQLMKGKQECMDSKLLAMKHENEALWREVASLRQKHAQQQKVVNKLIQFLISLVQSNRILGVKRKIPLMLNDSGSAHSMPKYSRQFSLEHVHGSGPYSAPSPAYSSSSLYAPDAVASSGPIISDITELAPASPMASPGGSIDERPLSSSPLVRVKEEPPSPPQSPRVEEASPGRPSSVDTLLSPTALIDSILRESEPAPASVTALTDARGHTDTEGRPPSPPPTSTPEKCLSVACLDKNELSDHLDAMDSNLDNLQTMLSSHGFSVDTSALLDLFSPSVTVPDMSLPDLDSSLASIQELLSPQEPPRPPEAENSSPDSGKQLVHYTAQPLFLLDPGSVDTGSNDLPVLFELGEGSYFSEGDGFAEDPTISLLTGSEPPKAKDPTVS
# Sequence of CRX (O43186 whole entry): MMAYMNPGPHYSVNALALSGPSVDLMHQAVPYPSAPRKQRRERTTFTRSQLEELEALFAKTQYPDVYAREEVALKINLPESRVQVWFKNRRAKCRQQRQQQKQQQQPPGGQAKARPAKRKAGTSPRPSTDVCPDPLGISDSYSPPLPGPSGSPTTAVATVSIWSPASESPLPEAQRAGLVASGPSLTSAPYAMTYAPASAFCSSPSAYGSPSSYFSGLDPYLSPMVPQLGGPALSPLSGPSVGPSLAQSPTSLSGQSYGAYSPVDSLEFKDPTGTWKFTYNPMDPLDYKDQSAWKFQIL
# Sequence of ETV5 (P41161 whole entry): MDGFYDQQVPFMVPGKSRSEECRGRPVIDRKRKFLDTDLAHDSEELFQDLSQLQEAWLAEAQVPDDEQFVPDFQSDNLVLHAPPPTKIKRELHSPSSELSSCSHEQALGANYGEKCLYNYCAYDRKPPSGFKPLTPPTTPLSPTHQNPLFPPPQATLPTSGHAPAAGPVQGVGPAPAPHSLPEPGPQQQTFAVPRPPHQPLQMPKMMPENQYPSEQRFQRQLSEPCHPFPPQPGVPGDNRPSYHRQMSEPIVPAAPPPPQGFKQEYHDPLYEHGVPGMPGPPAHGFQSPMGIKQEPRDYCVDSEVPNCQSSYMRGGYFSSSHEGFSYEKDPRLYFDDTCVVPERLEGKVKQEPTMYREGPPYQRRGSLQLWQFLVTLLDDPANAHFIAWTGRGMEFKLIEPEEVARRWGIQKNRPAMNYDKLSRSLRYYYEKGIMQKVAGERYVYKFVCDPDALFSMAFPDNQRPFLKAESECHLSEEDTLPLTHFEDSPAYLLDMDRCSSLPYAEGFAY
# Sequence of ETV6 (P41212 whole entry): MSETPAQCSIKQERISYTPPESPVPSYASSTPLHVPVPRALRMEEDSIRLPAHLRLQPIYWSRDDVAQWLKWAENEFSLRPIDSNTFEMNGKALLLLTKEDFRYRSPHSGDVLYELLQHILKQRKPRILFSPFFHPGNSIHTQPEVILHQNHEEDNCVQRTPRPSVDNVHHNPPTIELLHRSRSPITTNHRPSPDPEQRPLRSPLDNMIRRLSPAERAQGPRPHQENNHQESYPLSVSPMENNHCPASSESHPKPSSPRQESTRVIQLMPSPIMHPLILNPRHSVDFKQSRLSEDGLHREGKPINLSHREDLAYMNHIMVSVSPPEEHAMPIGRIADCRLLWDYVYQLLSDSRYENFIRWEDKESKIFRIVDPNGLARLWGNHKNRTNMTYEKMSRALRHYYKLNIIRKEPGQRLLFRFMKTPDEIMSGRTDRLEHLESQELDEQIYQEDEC
# Sequence of ELF4 (Q99607 whole entry): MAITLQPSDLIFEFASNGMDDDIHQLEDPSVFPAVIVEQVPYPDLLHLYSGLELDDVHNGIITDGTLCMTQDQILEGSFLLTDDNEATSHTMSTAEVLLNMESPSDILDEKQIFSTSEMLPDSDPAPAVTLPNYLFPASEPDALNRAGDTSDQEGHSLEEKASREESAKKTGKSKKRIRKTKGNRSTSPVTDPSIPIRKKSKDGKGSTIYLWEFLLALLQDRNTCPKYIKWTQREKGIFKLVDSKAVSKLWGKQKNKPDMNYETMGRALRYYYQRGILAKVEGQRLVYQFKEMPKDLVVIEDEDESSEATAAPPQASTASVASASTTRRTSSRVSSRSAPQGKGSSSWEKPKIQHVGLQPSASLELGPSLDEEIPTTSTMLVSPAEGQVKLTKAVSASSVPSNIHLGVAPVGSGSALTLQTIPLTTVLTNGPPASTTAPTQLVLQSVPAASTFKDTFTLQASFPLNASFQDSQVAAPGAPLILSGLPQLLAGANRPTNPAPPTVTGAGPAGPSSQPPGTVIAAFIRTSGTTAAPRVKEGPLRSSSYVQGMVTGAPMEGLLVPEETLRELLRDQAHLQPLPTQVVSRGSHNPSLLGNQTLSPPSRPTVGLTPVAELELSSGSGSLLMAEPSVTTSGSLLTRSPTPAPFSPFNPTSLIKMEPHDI
# Sequence of ETV1 (P50549 whole entry): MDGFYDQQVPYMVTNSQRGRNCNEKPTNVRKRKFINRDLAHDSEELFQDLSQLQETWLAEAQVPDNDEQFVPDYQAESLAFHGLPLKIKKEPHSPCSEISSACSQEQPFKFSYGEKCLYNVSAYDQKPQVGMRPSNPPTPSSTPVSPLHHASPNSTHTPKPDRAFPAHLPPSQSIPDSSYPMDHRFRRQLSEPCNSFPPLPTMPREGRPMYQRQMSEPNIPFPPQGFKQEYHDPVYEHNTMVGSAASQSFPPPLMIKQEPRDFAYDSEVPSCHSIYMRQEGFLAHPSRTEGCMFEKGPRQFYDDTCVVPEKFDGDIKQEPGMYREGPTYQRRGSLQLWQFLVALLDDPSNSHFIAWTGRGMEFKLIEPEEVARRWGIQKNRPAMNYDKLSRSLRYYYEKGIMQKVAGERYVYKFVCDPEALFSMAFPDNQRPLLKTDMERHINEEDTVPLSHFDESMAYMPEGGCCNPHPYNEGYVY
sequence,measurement,setting,value
TAAGCT,binding signal,FEV,"1.08 fold enrichment (6-mer frequency, TF over GST control)"
same,binding signal,ETV5,"1.16 fold enrichment (6-mer frequency, TF over GST control)"
same,binding signal,HSF1,"1.91 fold enrichment (6-mer frequency, TF over GST control)"
same,binding signal,SPIC,"1.24 fold enrichment (6-mer frequency, TF over GST control)"
same,binding signal,ELF4,"1.18 fold enrichment (6-mer frequency, TF over GST control)"
same,binding signal,ELK4,"1.21 fold enrichment (6-mer frequency, TF over GST control)"
same,binding signal,ETV2,"1.19 fold enrichment (6-mer frequency, TF over GST control)"
same,binding signal,ELF3,"1.32 fold enrichment (6-mer frequency, TF over GST control)"
same,binding signal,CRX,"3.23 fold enrichment (6-mer frequency, TF over GST control)"
same,binding signal,ETV1,"1.23 fold enrichment (6-mer frequency, TF over GST control)"
same,binding signal,ERF,"1.39 fold enrichment (6-mer frequency, TF over GST control)"
same,binding signal,ETV3L,"1.25 fold enrichment (6-mer frequency, TF over GST control)"
same,binding signal,ETS2,"1.13 fold enrichment (6-mer frequency, TF over GST control)"
same,binding signal,SPDEF,"1.11 fold enrichment (6-mer frequency, TF over GST control)"
same,binding signal,ETV7,"1.3 fold enrichment (6-mer frequency, TF over GST control)"
same,binding signal,ELF5,"1.04 fold enrichment (6-mer frequency, TF over GST control)"
same,binding signal,ETV3,"1.2 fold enrichment (6-mer frequency, TF over GST control)"
same,binding signal,ETV6,"1.15 fold enrichment (6-mer frequency, TF over GST control)"
